This passage reports Potency results from PubChem BioAssay AID448 (National Center for Advancing Translational Sciences (NCATS), 2006).

Structures are written as SMILES. Among all 65,000 compounds or so, about 45 (0.07%) were called active. Calls come from the whole dose curve. Not all results are given here.
Potency is the fitted concentration of half-maximal effect.

The test system of this assay is Schistosoma mansoni peroxiredoxin 2 (Prx2). In words: Schistosoma Mansoni Peroxiredoxins (Prx2). To be noted: S. mansoni Prx2 activity coupled to TGR/GSH (TGR is thioredoxin glutathione reductase), NADPH fluorescence loss, qHTS. An excerpt: NIH Molecular Libraries Screening Centers Network [MLSCN]
NIH Chemical Genomics Center [NCGC]
David Williams [Illinois State University]
Schistosoma mansoni, a causative agent of schistosomiasis, resides in the bloodstream of their host up to 30 years without being eliminated by the host immune attack. One proposed survival mechanism is the production of an antioxidant "firewall" that neutralizes the oxidative assault of the host's immune attack. Schistosoma mansoni peroxiredoxins (Prx) are important parasite antioxidant proteins that play a crucial role in redox balance mechanisms. […] First, the proteins are essential for the parasite survival. […] Third, the protein(s) is amenable for study at the molecular level and can be produced in bacteria in large quantities, in soluble and active form. Inhibition of Prx activity was screened in a coupled-enzyme format with reducing equivalents being transferred from NADPH to […] intermediate via thioredoxin/glutathione reductase (TGR)-catalyzed reaction, then from thioredoxin to hydrogen peroxide via Prx-catalyzed electron transfer. A decrease in the fluorescence intensity of NADPH was used to measure the enzyme activity. Purified S. mansoni TGR and Prx were provided by Professor David L. Williams, Illinois State University.
NCGC Assay Protocol Summary:
100 mM phosphate buffer, pH 7.4, 10 mM EDTA, 0.01% Tween-20.
100 uM NADPH/25 nM TGR/700 uM GSH/50 nM Prx2 mixture in columns 1, 2, 5-48. Titration of control potassium antimonyl tartrate (PAT, from 1 mM, then 1:5) pin-transferred to lower half of column 2. Column 1 and upper half of column 2 are neutral (100% activity).
Three uL of reagents were dispensed to 1536-well Greiner black plates. Compounds and controls (20 nL) were transferred via Kalypsys PinTool. The plates were incubated for 15 min at room temperature, and then a 1 uL aliquot of 400 uM NADPH/700 uM GSH was added, immediately followed by a 1uL aliquot of 2.5 mM H2O2 (to start the reaction). The plate was transferred to ViewLux (Perkin-Elmer) High-throughput CCD imager where kinetic measurements (every 30 sec, for a total of 8 min) of NADPH fluorescence were taken using 365 nm excitation/450 nm emission filter set. During dispense, enzyme-containing reagent bottles were kept submerged into 4 deg C water bath to minimize degradation.
Keywords: NIH Roadmap, MLSCN, MLI, MLSMR, David Williams, Peroxyredoxin, Schistosoma mansoni, prx2, prx, , qHTS, NCGC
(In general: In qHTS, concentration-response curves come from the screen itself.)
Consider `COc1ccccc1-c1nc(NCCNC(C)=O)c2ccccc2n1`, for which the Potency was > 57 µM (inactive).

Regarding `O=C(c1cccc(F)c1)N1CCC2(CCCN(Cc3ccncc3)C2)CC1`, the Potency is > 57 µM (inactive).

For the compound `O=c1cc(-c2ccccc2)[nH]c2nc(Cl)ccc12`, the Potency was > 57 µM (inactive).

As to `O=c1cc(-c2ccc(O)c(O)c2)oc2cccc(O)c12`, the Potency was > 57 µM (inactive).

For `CC(C)C[C@@H](CC(=O)N[C@@H](CCC(=O)O)CC(=O)O)NC(=O)[C@@H]1CCCC[C@H]1NC(=O)C[C@@H](NC(=O)C[C@H](Cc1c[nH]c2ccccc12)NC(=O)[C@@H]1CCCC[C@H]1N)C(C)C`, the Potency was > 57 µM (inactive).

As to `C[N+]1(CCN=C=NC2CCCCC2)CCOCC1`, the Potency was > 57 µM (inactive).

`O=C(c1cc(C(F)(F)F)cc(C(F)(F)F)c1)N1CCC2(CC1)CN(c1ccncc1)C2`: the Potency was > 57 µM (inactive).

For the compound `O=C(c1csnn1)N1CCC[C@@]2(CCN(Cc3nccs3)C2)C1`, the Potency is > 57 µM (inactive).

Consider `COC(=O)[C@@]1(Cc2ccc(F)cc2)[C@H]2c3cc(C(=O)N4CCCC4)n(Cc4ccc(OC(F)(F)F)cc4)c3C[C@H]2CN1C(=O)c1ccccc1`, for which the Potency is > 57 µM (inactive).

`CC[C@]1(C)CC(=O)NC1=O`: the Potency is > 57 µM (inactive).

For `Cn1cc(-c2nc3cnc(N4CCNCC4)nc3n(CCC#N)c2=O)c2ccccc21`, the Potency is > 57 µM (inactive).

`O=C(O)c1ccc(C(=O)c2ccccc2C(=O)O)cc1C(=O)O`: the Potency was > 57 µM (inactive).

As for `O=C1c2ccccc2C(=O)N1CCCSc1ccccc1`, the Potency is > 57 µM (inactive).

On to `O=C(O)COc1c(Cl)cc(Cl)c2cccnc12`, for which the Potency is > 57 µM (inactive).

Consider `COc1cccc(Cn2c(=O)c(-c3cc(F)cc(F)c3)nc3cnc(OC)nc32)c1`, for which the Potency is > 57 µM (inactive).

For the compound `CCC[C@@H]1C[C@@]1(CCC)C(NC(=O)c1ccc(-c2ccccc2)cc1)c1cccc(Cl)c1` (stereo partly drawn), the Potency was > 57 µM (inactive).

For `COc1cccc(-c2nc(Nc3ccncc3)c3ccccc3n2)c1`, the Potency was > 57 µM (inactive).

For the compound `Clc1ccc(C(c2ccc(Cl)cc2)n2cc[n+](C[C@@H](OCc3ccc(Cl)cc3Cl)c3ccc(Cl)cc3Cl)c2)cc1`, the Potency was > 57 µM (inactive).

As to `CC(=O)N1CCC2(CC1)CCN(c1ccncc1)CC2`, the Potency is > 57 µM (inactive).

`CCOc1ccc(N=NS(=O)(=O)O)cc1`: the Potency was > 57 µM (inactive).

As for `NCCNCC1CCNCC1`, the Potency was > 57 µM (inactive).

As to `CN(C)c1cc2c(Nc3ccc4c(cnn4Cc4ccccc4)c3)ncnc2cn1`, the Potency is > 57 µM (inactive).

Take `C[C@@H]1CC[C@H]2[C@H](C)[C@H]3[C@H](C[C@H]4[C@@H]5CC=C6C[C@@H](O)CC[C@@]6(C)[C@@H]5C[C@@H](O)[C@]34C)N2C1`: the Potency is > 57 µM (inactive).
